This passage reports outcome and AC50 results from PubChem BioAssay (EPA / NIEHS).

Active and inactive are the calls of the source. How the source made its calls: active means hit-call score of the fitted dose curve at least 0.9, where 1 is the maximum; inactive means score below 0.9.

In assay [1] the target is Transcription factor E2F1 (Homo sapiens) (UniProt Q01094). As to the kind of experiment: ATG_E2F_CIS: Attagene CIS-FACTORIAL HepG2 Assay for human E2F Transcription Factor 1 (AID 2282935). The following applies: HepG2 Attagene cis-reporter, E2F reporter RNA transcripts; actives raise or lower the signal. The method, boiled down:
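Transient MRTU transfection of HepG2; 24 h compound exposure; RNA → oligo(dT) RT → PCR → FAM label → HpaI cut → CE fluorescence. Gain/loss of signal fit against DMSO.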

Assay [2] is described as follows: ATG_E_Box_CIS: Attagene CIS-FACTORIAL HepG2 Assay for human Enhancer Box (E-box) (AID 2282936). The following applies: HepG2 E-box cis-reporter transcription, actives raise or lower the signal. The method, boiled down: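 Transiently transfected HepG2, endogenous TF-driven reporters, 24 h dosing. Readout: RT-PCR plus capillary electrophoresis of fluorescent reporter fragments. Gain or loss of signal fitted bidirectionally against DMSO baseline.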

Assay [3] can be described thus: ATG_M_61_CIS: Attagene CIS-FACTORIAL HepG2 Assay for M61 Transcription Factor (Internal Marker) (AID 2282937). The following applies: HepG2 Attagene CIS-FACTORIAL M61 internal marker reporter; actives raise or lower the signal. The method, boiled down:
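Endogenous transcription factor activity in HepG2 is read through transiently transfected cis-element reporter units. After 24 h dosing, RNA undergoes reverse transcription, PCR and primer extension with 6-FAM before capillary electrophoresis; DMSO-referenced bidirectional fit.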

Assay [4] in a line: ATG_EGR_CIS: Attagene CIS-FACTORIAL HepG2 Assay for human Early Growth Response 1 (EGR1) (AID 2282938). The settings on record: HepG2 Attagene CIS-FACTORIAL EGR reporter mRNA; actives raise or lower the signal. The essentials: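 Activity is taken as induction or loss of reporter mRNA versus DMSO, fitted bidirectionally. Transcripts from cis-regulated reporter units in transiently transfected HepG2 were measured after 24 h by RT-PCR with capillary electrophoresis.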

Assay [5] in a line: ATG_M_19_CIS: Attagene CIS-FACTORIAL HepG2 Assay for M19 Transcription Factor (Internal Marker) (AID 2282939). The following applies: HepG2 Attagene CIS-FACTORIAL M19 internal marker reporter; actives raise or lower the signal. The essentials:
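Following a 24 h exposure, RNA from transfected HepG2 cells was reverse-transcribed, PCR-amplified with reporter-specific primers, end-labelled with 6-FAM and HpaI-digested before capillary separation. Values represent gain or loss versus DMSO.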

The nature of assay [6]: ATG_ERE_CIS: Attagene CIS-FACTORIAL HepG2 Assay for Estrogen Response Element (ERE) (AID 2282940). The following applies: HepG2 ERE cis-reporter, Attagene RNA transcript; actives raise or lower the signal. The method, boiled down:
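HepG2, transient cis-reporter units, 24 h exposure. RNA isolated, oligo(dT) RT, reporter-specific PCR, FAM extension, HpaI cut, CE detection. Gain/loss-of-signal vs DMSO.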

The nature of assay [7]: ATG_Ets_CIS: Attagene CIS-FACTORIAL HepG2 Assay for human Erythroblast Transformation Specific (ETS) (AID 2282941). The settings on record: HepG2 ETS cis-reporter transcription, actives raise or lower the signal. The essentials:
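RT-PCR/capillary electrophoresis fluorescence read-out of reporter mRNA; HepG2 transient multi-reporter transfection; 24 h compound exposure; gain or loss of signal fitted bidirectionally relative to DMSO.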

For assay [8], the target named is Hepatocyte nuclear factor 3-beta (Homo sapiens) (UniProt Q9Y261). As to the kind of experiment: ATG_FoxA2_CIS: Attagene CIS-FACTORIAL HepG2 Assay for human Forkhead box A2 (FOXA2) (AID 2282942). The following applies: HepG2 cis-reporter transcription factor activity, 24 h; actives raise or lower the signal. The essentials: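 Reporter transcript induction is measured by fluorescence after capillary electrophoresis of RT-PCR products from HepG2 cells exposed 24 h. Cis-regulated reporter units report endogenous factor activity; curves fitted both directions against DMSO.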

Assay [9] is described as follows: ATG_FoxO_CIS: Attagene CIS-FACTORIAL HepG2 Assay for human Forkhead box O (FoxO) (AID 2282943). The settings on record: HepG2 Attagene cis-reporter, FoxO element, mRNA; actives raise or lower the signal. The essentials:
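Read-out: fluorescence of 6-FAM-labelled reporter cDNA fragments resolved by capillary electrophoresis. Transiently transfected HepG2 cells were dosed for 24 h; activity fitted in both directions relative to DMSO controls.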

A short description of assay [10]: ATG_GATA_CIS: Attagene CIS-FACTORIAL HepG2 Assay for human GATA Binding Protein (AID 2282944). The settings on record: HepG2 GATA cis-element reporter, Attagene multiplex mRNA; actives raise or lower the signal. The method, boiled down:
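DMSO serves as negative control and baseline for bidirectional fitting of reporter mRNA changes. HepG2 cells bearing transiently transfected cis-promoter reporters were exposed 24 h; transcripts detected via RT-PCR and capillary electrophoresis.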

Assay [11] can be described thus: ATG_GLI_CIS: Attagene CIS-FACTORIAL HepG2 Assay for human Zinc Finger Protein GLI1 (AID 2282945). The settings on record: HepG2, Attagene cis-factorial reporter mRNA, GLI element; actives raise or lower the signal. The essentials: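 Transiently transfected HepG2 cells report endogenous transcription factor activity via cis-element-driven reporter units. After 24 h compound exposure, reporter mRNA was measured by RT-PCR with capillary electrophoresis; bidirectional fitting against DMSO baseline.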

Assay [12] concerns the target Bile acid receptor (Homo sapiens) (UniProt Q96RI1). As to the kind of experiment: ATG_IR1_CIS: Attagene CIS-FACTORIAL HepG2 Assay for human Nuclear Receptor Subfamily 1 Group H Member 4 (NR1H4), IR1 submotif (AID 2282946). The settings on record: IR1 reporter transcription, actives raise or lower the signal. The essentials: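 Fluorescence of capillary-separated, HpaI-digested RT-PCR reporter products gave IR1-element mRNA induction in HepG2 cells 24 h after dosing. Endogenous transcription factors drove the cis-regulated reporters; activity was fitted bidirectionally against DMSO.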

Assay [13] in a line: ATG_ISRE_CIS: Attagene CIS-FACTORIAL HepG2 Assay for human Interferon Regulatory Factor 1 (IRF1) binding to an Interferon-Stimulated Response Element (ISRE) (AID 2282948). The following applies: HepG2 ISRE cis-reporter (Attagene), mRNA transcription readout; actives raise or lower the signal. The essentials:
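Read-out: fluorescent RT-PCR products resolved by capillary electrophoresis, reporting endogenous transcription factor activity via ISRE-driven reporter mRNA in transfected HepG2 cells dosed for 24 h; gain or loss fitted relative to DMSO.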

Assay [14] is described as follows: ATG_M_32_CIS: Attagene CIS-FACTORIAL HepG2 Assay for M32 Transcription Factor (Internal Marker) (AID 2282949).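 Further: background control marker of the multiplexed CIS panel rather than a real target.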 The following applies: HepG2 Attagene cis-factorial M32 reporter, mRNA; actives raise or lower the signal. The method, boiled down:
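Using DMSO as baseline, bidirectional curve fits were applied to reporter mRNA signals. These came from transiently transfected HepG2 cells exposed for 24 h, with RNA analysed by RT-PCR, FAM primer extension, HpaI digestion and CE.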

A short description of assay [15]: ATG_M_06_CIS: Attagene CIS-FACTORIAL HepG2 Assay for M06 Transcription Factor (Internal Marker) (AID 2282950). The settings on record: HepG2 Attagene CIS-FACTORIAL M06 internal marker reporter; actives raise or lower the signal. The method, boiled down:
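Fluorescence-labelled RT-PCR products from cis-promoter reporter units, cut with HpaI and resolved by capillary electrophoresis, give the signal. Cells are human HepG2, dosed for 24 h. Serves as background control, fitted relative to DMSO.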

For assay [16], the target named is Hypoxia-inducible factor 1-alpha (Homo sapiens) (UniProt Q16665). Put plainly: ATG_HIF1a_CIS: Attagene CIS-FACTORIAL HepG2 Assay for human Hypoxia Inducible Factor 1 (HIF1A) (AID 2282951). The following applies: HepG2 Attagene cis-factorial HIF1a reporter transcription; actives raise or lower the signal. The essentials:
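Fluorescence intensity of capillary-separated, 6-FAM-labelled reporter amplicons gives mRNA induction in HepG2 cells carrying transfected cis-promoter reporter units; cells exposed 24 h, responses fitted up or down from DMSO.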

The target in assay [17] is Hepatocyte nuclear factor 6 (Homo sapiens) (UniProt Q9UBC0). As to the kind of experiment: ATG_HNF6_CIS: Attagene CIS-FACTORIAL HepG2 Assay for human Hepatocyte Nuclear Factor 6 (HNF6) (AID 2282952). The following applies: HepG2 Attagene cis-factorial HNF6 reporter transcription; actives raise or lower the signal. The essentials: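 First, HepG2 cells were transfected with the multiplexed cis reporter library and dosed with chemical for 24 h. Next, RNA was reverse-transcribed, PCR-amplified and fluorescently labelled. Finally, HpaI-digested fragments were read by capillary electrophoresis.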

Assay [18] is described as follows: ATG_GRE_CIS: Attagene CIS-FACTORIAL HepG2 Assay for human Glucocorticoid Response Elements (GRE) (AID 2282947). The settings on record: HepG2 GRE cis-reporter, Attagene multiplex mRNA; actives raise or lower the signal. The method, boiled down:
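Read-out: fluorescent reporter-transcript fragments separated by capillary electrophoresis after RT-PCR. Transiently transfected HepG2 cells carrying cis-element-driven reporter units were dosed for 24 h; gain or loss of signal fitted against DMSO control.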

Assay [19] addresses Heat shock factor protein 1 (Homo sapiens) (UniProt Q00613). As to the kind of experiment: ATG_HSE_CIS: Attagene CIS-FACTORIAL HepG2 Assay for human Heat Shock Transcription Factor 1 (HSE) (AID 2282953). The following applies: HepG2 HSE cis-reporter, Attagene RNA transcription; actives raise or lower the signal. The essentials:
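After a 24 h incubation with test chemical, transfected HepG2 cells were harvested for RNA; reporter transcripts were measured by RT-PCR and capillary electrophoresis. Values reflect gain or loss of signal relative to DMSO.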

Assay [20] in a line: ATG_MRE_CIS: Attagene CIS-FACTORIAL HepG2 Assay for human Metal Responsive Element (MRE) (AID 2282954). The following applies: HepG2 MRE cis-reporter transcription, Attagene multiplex; actives raise or lower the signal. The method, boiled down: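 RT-PCR/capillary electrophoresis readout of reporter mRNA, 24 h post-dosing, in HepG2 cells transfected with multiplexed cis-regulated reporter constructs. Gain or loss of signal fitted bidirectionally against DMSO baseline.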

Transcription factor E2F1 (Homo sapiens), sequence (Q01094 whole entry, looked up): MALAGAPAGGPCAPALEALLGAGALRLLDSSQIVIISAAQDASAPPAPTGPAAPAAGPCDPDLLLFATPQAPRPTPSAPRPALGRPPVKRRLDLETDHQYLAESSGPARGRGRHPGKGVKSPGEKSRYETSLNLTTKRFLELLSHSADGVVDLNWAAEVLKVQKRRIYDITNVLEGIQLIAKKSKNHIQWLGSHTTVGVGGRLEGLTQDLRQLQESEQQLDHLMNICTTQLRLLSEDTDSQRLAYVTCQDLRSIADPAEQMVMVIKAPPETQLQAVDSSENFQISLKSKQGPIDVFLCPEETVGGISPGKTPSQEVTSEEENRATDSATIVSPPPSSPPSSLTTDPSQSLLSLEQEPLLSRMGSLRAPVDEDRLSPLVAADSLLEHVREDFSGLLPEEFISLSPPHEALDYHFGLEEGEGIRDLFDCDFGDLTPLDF
Bile acid receptor (Homo sapiens), sequence (Q96RI1 whole entry, looked up): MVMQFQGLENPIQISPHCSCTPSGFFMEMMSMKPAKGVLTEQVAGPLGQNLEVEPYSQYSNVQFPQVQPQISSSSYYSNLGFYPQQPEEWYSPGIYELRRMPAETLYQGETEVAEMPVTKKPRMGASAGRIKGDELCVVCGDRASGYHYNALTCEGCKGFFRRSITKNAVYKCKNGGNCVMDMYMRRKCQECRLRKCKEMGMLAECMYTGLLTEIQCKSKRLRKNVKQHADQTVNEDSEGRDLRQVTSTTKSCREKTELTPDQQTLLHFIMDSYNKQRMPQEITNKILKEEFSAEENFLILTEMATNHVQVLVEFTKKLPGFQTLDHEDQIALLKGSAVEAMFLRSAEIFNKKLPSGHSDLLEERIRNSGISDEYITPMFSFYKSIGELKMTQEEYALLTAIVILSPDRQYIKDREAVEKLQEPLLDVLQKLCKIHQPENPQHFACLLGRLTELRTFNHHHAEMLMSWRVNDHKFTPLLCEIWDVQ
Hypoxia-inducible factor 1-alpha (Homo sapiens), sequence (Q16665 whole entry, looked up): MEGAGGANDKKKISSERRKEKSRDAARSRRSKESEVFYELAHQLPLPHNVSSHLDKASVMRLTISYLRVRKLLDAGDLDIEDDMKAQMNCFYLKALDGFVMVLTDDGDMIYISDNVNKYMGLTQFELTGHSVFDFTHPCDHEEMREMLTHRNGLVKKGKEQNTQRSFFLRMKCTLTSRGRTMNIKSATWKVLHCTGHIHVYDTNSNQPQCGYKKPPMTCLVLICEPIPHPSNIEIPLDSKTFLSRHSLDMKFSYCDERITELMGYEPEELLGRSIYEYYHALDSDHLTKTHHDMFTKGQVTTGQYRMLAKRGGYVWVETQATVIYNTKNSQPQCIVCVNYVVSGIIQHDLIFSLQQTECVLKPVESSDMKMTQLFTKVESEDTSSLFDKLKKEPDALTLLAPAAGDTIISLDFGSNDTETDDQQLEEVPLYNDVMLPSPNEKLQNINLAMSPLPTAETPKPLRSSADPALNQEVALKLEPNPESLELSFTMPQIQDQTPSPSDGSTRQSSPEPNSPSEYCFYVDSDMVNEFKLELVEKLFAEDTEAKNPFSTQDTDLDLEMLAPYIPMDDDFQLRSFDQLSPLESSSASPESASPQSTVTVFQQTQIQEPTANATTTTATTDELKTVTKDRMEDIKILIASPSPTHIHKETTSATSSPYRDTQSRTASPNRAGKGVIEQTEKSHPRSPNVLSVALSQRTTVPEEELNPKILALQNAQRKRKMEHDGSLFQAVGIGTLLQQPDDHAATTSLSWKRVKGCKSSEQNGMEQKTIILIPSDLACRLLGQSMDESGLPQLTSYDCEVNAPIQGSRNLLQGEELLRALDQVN
Hepatocyte nuclear factor 6 (Homo sapiens), sequence (Q9UBC0 whole entry, looked up, the tested form may be a part): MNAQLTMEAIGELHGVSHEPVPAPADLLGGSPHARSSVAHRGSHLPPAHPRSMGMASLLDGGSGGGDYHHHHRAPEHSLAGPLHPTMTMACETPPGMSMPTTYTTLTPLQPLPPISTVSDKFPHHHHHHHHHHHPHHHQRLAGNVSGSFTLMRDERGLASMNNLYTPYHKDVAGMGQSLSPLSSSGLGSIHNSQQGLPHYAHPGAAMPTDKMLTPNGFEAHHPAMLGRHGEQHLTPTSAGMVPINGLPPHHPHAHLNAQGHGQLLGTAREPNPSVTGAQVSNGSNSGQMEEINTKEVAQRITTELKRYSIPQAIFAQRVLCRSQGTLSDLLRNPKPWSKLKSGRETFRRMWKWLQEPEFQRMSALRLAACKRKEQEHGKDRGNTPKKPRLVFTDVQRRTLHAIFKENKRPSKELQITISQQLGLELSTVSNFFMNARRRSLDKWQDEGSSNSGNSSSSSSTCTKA
Hepatocyte nuclear factor 3-beta (Homo sapiens), sequence (Q9Y261 whole entry, looked up): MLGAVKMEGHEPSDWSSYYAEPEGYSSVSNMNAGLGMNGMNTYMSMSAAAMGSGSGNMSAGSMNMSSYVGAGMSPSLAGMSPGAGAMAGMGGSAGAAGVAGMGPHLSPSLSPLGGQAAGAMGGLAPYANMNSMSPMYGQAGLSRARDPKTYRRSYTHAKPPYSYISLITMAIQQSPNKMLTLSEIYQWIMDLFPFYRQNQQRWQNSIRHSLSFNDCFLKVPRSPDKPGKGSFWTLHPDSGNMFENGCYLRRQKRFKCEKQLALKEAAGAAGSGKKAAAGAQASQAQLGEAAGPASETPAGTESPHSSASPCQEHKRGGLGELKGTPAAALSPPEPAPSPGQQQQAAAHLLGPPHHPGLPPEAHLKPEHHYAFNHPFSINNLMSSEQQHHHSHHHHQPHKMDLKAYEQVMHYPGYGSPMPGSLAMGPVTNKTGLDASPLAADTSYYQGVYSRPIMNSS
Heat shock factor protein 1 (Homo sapiens), sequence (Q00613 whole entry, looked up): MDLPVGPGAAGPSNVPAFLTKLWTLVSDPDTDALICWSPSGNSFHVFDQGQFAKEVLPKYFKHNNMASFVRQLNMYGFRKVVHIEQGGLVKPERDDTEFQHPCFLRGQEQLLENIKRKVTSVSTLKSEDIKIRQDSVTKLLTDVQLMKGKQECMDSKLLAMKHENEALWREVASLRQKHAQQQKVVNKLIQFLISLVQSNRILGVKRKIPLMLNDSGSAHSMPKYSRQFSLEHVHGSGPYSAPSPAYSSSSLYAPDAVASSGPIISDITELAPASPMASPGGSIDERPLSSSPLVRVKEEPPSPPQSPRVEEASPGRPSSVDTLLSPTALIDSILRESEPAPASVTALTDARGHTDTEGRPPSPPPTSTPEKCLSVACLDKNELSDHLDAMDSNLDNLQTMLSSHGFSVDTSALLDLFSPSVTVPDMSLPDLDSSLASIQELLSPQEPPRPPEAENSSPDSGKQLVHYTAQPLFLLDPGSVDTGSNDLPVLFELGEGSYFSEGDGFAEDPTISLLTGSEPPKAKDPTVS

On to `Clc1cccc(C(Cl)(Cl)Cl)n1`, for which the result in assay [1], in [2], in [3], in assay [4], in assay [5] and in [6] was inactive. Moreover, the outcome in assay [7], in [8], in assay [9], in assay [10], in assay [11] and in assay [12] was inactive. In addition, the outcome in assay [13], in [14], in [15], in assay [16] and in assay [17] was inactive.

Turning to `CO/N=C(/C1=NOCCO1)c1ccccc1Oc1ncnc(Oc2ccccc2Cl)c1F`, the call in assay [1], in [2], in assay [3], in assay [5], in [6] and in assay [7] was inactive. For the same compound, the compound was classed as inactive in [8], in assay [9], in assay [10], in assay [11], in [12] and in assay [18]. For the same compound, the outcome in assay [14], in assay [15], in [16] and in assay [17] was inactive. Besides, the AC50 in [4] is 2.61 µM (active); in assay [13], 4.82 µM (active); in assay [19], 17.8 µM (active).

`COc1ccc(-c2ccccc2)cc1NNC(=O)OC(C)C`: the compound was called inactive in assay [1], in [2], in [4], in [5], in [6] and in [7]. Further, the outcome in assay [8], in assay [9], in assay [10], in assay [11], in assay [12] and in [13] was inactive. The compound was classed as inactive in [14], in assay [15] and in [17]. In addition, the AC50 in assay [16] was 22.8 µM (active); in assay [20] it was 22.7 µM (active).

`O=C(Nc1ccccc1-c1ccc(Cl)cc1)c1cccnc1Cl`: the result in assay [1], in assay [2], in assay [4], in [5], in assay [6] and in assay [7] was inactive. In addition, the compound was called inactive in assay [8], in assay [9], in assay [10], in [11], in assay [13] and in assay [14]. The outcome in [15], in [16] and in [17] was inactive.

For the compound `CC1(C)C(C=C(Cl)Cl)C1C(=O)OC(C#N)c1cccc(Oc2ccccc2)c1` (stereo not given), the outcome in assay [1], in [2], in assay [4], in [5], in assay [7] and in [8] was inactive. The compound was called inactive in assay [9], in assay [10], in assay [11], in [18], in [13] and in assay [14]. For the same compound, the outcome in assay [15], in assay [16] and in assay [17] was inactive. Further, the AC50 in [6] is 14.6 µM (active); in assay [20] it was 14.9 µM (active).
